The record followed here is PubChem BioAssay AID1645855 (Buhrlage Lab, Dana-Farber Cancer Institute and Novartis …, 2021).

Among all 47,000 compounds or so, about 3,100 (6.6%) were called active. The sample holds actives, similar compounds and a random draw of the others, so the mix is not that of the screen. No stated cut-off is given here; in the data, active means inhibition above about 30%; inactive means the rest.

The experiment deals with Ubiquitin carboxyl-terminal hydrolase 17-like protein 5 (Homo sapiens) (UniProt A8MUK1). Briefly: inhibitors of human USP17 deubiquitinase (AID 1645855). The conditions noted are these: purified USP17, Ub-rhodamine cleavage fluorescence, 3 h; at 50 µM; hits give high values.
Ubiquitin carboxyl-terminal hydrolase 17-like protein 5 (Homo sapiens), sequence (A8MUK1 whole entry, looked up): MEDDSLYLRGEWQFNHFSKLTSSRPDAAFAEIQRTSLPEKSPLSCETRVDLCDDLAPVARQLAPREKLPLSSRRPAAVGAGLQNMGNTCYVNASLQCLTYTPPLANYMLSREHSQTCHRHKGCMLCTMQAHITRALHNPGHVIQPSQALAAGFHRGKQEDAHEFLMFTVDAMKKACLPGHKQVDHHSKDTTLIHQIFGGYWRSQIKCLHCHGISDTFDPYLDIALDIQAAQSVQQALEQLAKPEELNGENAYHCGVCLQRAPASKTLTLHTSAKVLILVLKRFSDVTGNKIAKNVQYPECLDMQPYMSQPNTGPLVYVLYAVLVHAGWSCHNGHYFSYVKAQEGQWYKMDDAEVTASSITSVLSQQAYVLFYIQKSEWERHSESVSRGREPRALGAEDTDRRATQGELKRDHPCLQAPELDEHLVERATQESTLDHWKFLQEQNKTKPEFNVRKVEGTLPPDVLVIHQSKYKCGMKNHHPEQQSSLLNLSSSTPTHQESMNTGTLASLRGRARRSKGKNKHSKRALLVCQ
As usually defined, the inhibition is the change of the read-out against control, counted positive when it falls. As to `Cc1nnc2n1CC(c1cccc(NC(=O)Cn3ccnc3C(C)C)c1)CC2` (centres undefined), the inhibition was 3.88% (inactive).

For the compound `CC(Oc1ccccc1)C(=O)Nc1ccc(-c2cn3cccnc3n2)cc1` (centres undefined), the inhibition was 41.4% (active). On to `O=S(Cc1cc(Sc2ccccc2)nc(-c2ccccn2)n1)c1ccc(Cl)cc1` (centres undefined), for which the inhibition is -9.57% (inactive). The same measure for `CCN(CC)c1ccc2ccc(C(=O)NCCc3ccccn3)cn12`: -61.8% (inactive); for `CNC(=O)c1cnc2scc(-c3ccccc3)n2c1=O`: 1.82% (inactive); for `COc1ccccc1-c1nc(-c2ccc(-n3cccn3)nc2)no1`: 2.48% (inactive). The same measure for `COc1ccc(NC(=O)c2ccnc(Nc3ccc(OC)cc3)c2)cc1`: 68.7% (active). The result for `CC(C(=O)NCCCN1CCOCC1)C1CCN(C(=O)c2cc3ccccc3[nH]2)CC1` (centres undefined) reads -0.784% (inactive); that for `Cc1cc2oc(C(=O)Nc3ccc4c(c3)NC(=O)CO4)c(C)c2cc1Cl`, 11.8% (inactive).

Consider `CC(C)c1ccc(NC(=O)CCC(=O)N(c2ccccc2)c2ccccc2)cc1`, for which the inhibition was 6.5% (inactive). The result for `CN1CCN(S(=O)(=O)c2cccc(C(=O)Nc3cccc(S(N)(=O)=O)c3)c2)CC1` reads -6.3% (inactive); that for `CCOC(=O)c1[nH]c2cc(OC)c(OC)cc2c1NC(=O)c1cc2cccc(OC)c2o1`, -23.6% (inactive). The same measure for `Cc1nc(C2CCN(S(C)(=O)=O)CC2)nc2c1CCC(=O)N2CC(C)C`: -7.01% (inactive); for `O=C(Nc1nnc(-c2cccc([N+](=O)[O-])c2)o1)C1CCN(S(=O)(=O)c2ccc3c(c2)CCC3)CC1`: 73.8% (active); for `N#Cc1ccc(NC(=O)Nc2cccn(Cc3ccccc3F)c2=O)cc1`: 93.3% (active). For the compound `O=C(CCc1nnc2ccc(N3CCCCC3)nn12)NCCC1=CCCCC1`, the inhibition was 1.2% (inactive). The result for `O=C(N[C@@H]1C[C@@H](Oc2cccnc2)[C@H](O)[C@H]1N1CCCCC1)c1cnco1` reads -6.77% (inactive); that for `Cc1c(N2CCN(S(=O)(=O)c3ccc(C(C)C)cc3)CC2)c(=O)n(C)c(=O)n1C`, -2.36% (inactive). The result for `COc1cc(C2CC(=O)c3cnc(N4CCc5ccccc5C4)nc3C2)cc(OC)c1OC` (centres undefined) reads 7.46% (inactive); that for `CC1(C)Cc2c(c(-c3ccco3)nc3sc4c(SCCCc5ccccc5)ncnc4c23)CO1`, 69.7% (active). The same measure for `CSCC[C@H](NC(=O)N1CCn2c1nc1ccccc12)C(=O)NCc1ccc2c(c1)OCO2`: 14.2% (inactive); for `O=S1(=O)c2ccccc2O[C@H]2CCN(c3ncccn3)CC[C@@H]2N1Cc1cccnc1`: -37.6% (inactive); for `COc1ccc(CNC(=O)c2ccccc2-c2ncc(-c3ccccc3)o2)cc1`: 37.9% (active). For `O=C(COC(=O)c1ccc2[nH]c3c(c2c1)CCCC3)Nc1ccc(N2CCOCC2)cc1`, the inhibition is 31% (active). The same measure for `O=C(NC1CC1)C1CCN(c2ncccc2-c2nc(-c3ccccc3)no2)CC1`: 17.4% (inactive); for `CCOC(=O)c1cnc2c(C(F)(F)F)cccc2c1Sc1ccc(C)cc1C`: 3.52% (inactive).

As for `COc1ccccc1CC(=O)Nc1cc(S(=O)(=O)N2CCOCC2)ccc1N1CCN(C)CC1`, the inhibition was -26.7% (inactive). `COc1ccc(-c2noc(CN(C3CCCCC3)S(=O)(=O)c3ccc(OC)cc3)n2)cc1`: the inhibition is 4.09% (inactive). Consider `CC(=O)Nc1nsc(N2CCC(C(=O)NCc3cccc(C)c3)CC2)n1`, for which the inhibition was -1.72% (inactive).

`Cc1cnc2nc3c(cc2c1)CN(S(=O)(=O)c1cccc2cccnc12)CC3`: the inhibition is -136% (inactive). The result for `COc1cc(Cl)ccc1-c1nc(-c2cccc(C(=O)N3CCCC3)c2)no1` reads 8.98% (inactive). The result for `CC(NC(=O)c1ccc2ncnc(N3CCOCC3)c2c1)c1ccccc1` (centres undefined) reads 9.89% (inactive); that for `COc1ccccc1NC(=O)Nc1ccc(CCc2nc3ccccc3[nH]2)cc1`, -12.4% (inactive).

Consider `COC(=O)c1cccc(Oc2nc(OC)nc(OC)n2)c1`, for which the inhibition is -1.33% (inactive). The result for `CC1=C(c2ccc(C)cc2)S(=O)(=O)NC1=NCc1cccc(Br)c1` reads 46% (active). The same measure for `CN(Cc1cccnc1)Cc1ccc(N2CCC(NC(=O)c3ccc4c(c3)OCO4)CC2)nc1`: -12% (inactive); for `Cc1ccc(C(=O)N2CCCC(c3nnc(-c4ccccc4)o3)C2)cc1F` (centres undefined): -2.67% (inactive); for `CCN1CCN(c2cc(C)c3cc(NC(=O)c4cccnc4)ccc3n2)CC1`: -9.13% (inactive). The same measure for `O=C(CN1CC(=O)c2ccccc2S1(=O)=O)Nc1ccccc1`: -5.61% (inactive); for `COCCn1c(=O)[nH]c2cc(C(=O)N3CCC(Cc4ccccc4)CC3)ccc2c1=O`: 2.53% (inactive).

`COc1cc2c(c(OC)c1OC)-c1ccc(NCCc3ccc(S(N)(=O)=O)cc3)c(=O)cc1[C@@H](NC(C)=O)CC2`: the inhibition was -68.9% (inactive). As to `O=C(Nc1ccc(-c2nc3cnccc3o2)c(O)c1)c1ccc(-c2ccccc2)cc1`, the inhibition was 2.32% (inactive). The same measure for `NC(=O)c1ccccc1NC(=O)C1CN(c2nc3c(F)cccc3s2)C1`: 31% (active). For the compound `O=C(NCc1ccccc1)c1cc(-c2ccncc2)n[nH]1`, the inhibition is -3.2% (inactive). The same measure for `CCN(CC)c1nc2ccccc2nc1C(=O)Nc1ccc(N2CCOCC2)cc1`: -6.91% (inactive); for `CCOc1ccc2[nH]c3c(=O)n(Cc4cccnc4)cnc3c2c1`: 25.4% (inactive); for `O=C(c1ccc(Br)o1)N(Cc1cccc(F)c1)c1ccccn1`: 12.8% (inactive). The same measure for `CSc1nccc(-c2ccc(F)cc2)c1C#N`: 82.5% (active). `Cc1c(CN2CCOC(c3cncc(-c4ccccc4F)n3)C2)cnn1C` (centres undefined): the inhibition is -0.212% (inactive).

With `COc1cccc(-c2cn3c4c(=O)n(C)c(=O)n(C)c4nc3n2-c2ccc(OC)c(OC)c2)c1`, the inhibition was 20.6% (inactive).

With `CC(=O)N1CCc2cc(S(=O)(=O)Nc3ccccc3N3CCN(C)CC3)ccc21`, the inhibition was -8.21% (inactive). The result for `O=C(Cc1cccc(F)c1)NC1(c2nc(C3CC3)no2)CCCCC1` reads 5.03% (inactive); that for `COc1ccc(F)c([C@@H]2NC(=O)CC[C@H]2NCc2cccc(O)c2)c1`, -6.39% (inactive). For the compound `CC1(C)Cc2cccc(OCC(=O)NCC(F)(F)F)c2O1`, the inhibition was 4.4% (inactive). The same measure for `Cn1nc(C(=O)Nc2ccc(F)cc2)c(=O)c2ccccc21`: 32.8% (active); for `COC(=O)c1ccc(NC(=O)CSc2nnc(C(C)Oc3ccccc3)n2C)cc1` (centres undefined): 5.22% (inactive); for `O=C(Nc1cccc2ccccc12)N1CCN(Cc2ccc3c(c2)OCO3)CC1`: 41% (active).

Take `COc1ccccc1N1CCN(C(=O)CSc2cc(=O)n(C)c3cc(Cl)ccc23)CC1`: the inhibition was -7.92% (inactive). In the case of `COc1c(O)c2c(=O)cc(OC)c3c4c(OC)cc(=O)c5c(O)c(OC)c(CC(C)OC(=O)c6ccccc6)c(c(c1CC(C)OC(=O)Oc1ccc(O)cc1)c23)c54` (centres undefined), the inhibition is 39.4% (active). The result for `Cc1ccc(-n2c3c(c(=O)[nH]c2=O)CN(Cc2ccco2)CN3)cc1` reads -9.75% (inactive); that for `Cc1ccc(C(=O)N(Cc2cc(=O)[nH]c3ccccc23)C(C)C)cc1F`, 0.00655% (inactive). The result for `Cc1noc(C2(NC(=O)Cc3ccccc3C)CCCCC2)n1` reads -5.54% (inactive); that for `Cc1nnc2c(NC(=O)Cc3cccc(C(F)(F)F)c3)cccn12`, -9.8% (inactive); that for `O=C(Cc1cccc(C(F)(F)F)c1)Nc1cccn2ncnc12`, -3.85% (inactive).

Regarding `Fc1ccc(-n2cc(-c3ccccc3)c3c(NCc4ccco4)ncnc32)cc1`, the inhibition was -3.63% (inactive). The result for `COc1cccc(-c2nnc(-c3ccccc3NS(=O)(=O)c3ccc(C)cc3)o2)c1` reads 15.5% (inactive). The result for `Cc1nc(-c2cccc(NC(=O)C3CCN(c4ccccc4)C3=O)c2)no1` (centres undefined) reads 52.3% (active).

For the compound `Cc1ccc(NC(=O)C2CCCN(c3ncnc4onc(C)c34)C2)nc1` (centres undefined), the inhibition is 0.0336% (inactive). The result for `COc1ccc(-c2ocnc2C(=O)NCc2ccc(OC)c(OC)c2)cc1` reads -0.808% (inactive); that for `Cc1cccc(NC(=O)C2CN(S(C)(=O)=O)c3ccccc3O2)c1C` (centres undefined), -4.9% (inactive); that for `O=c1[nH]c(-c2ccncc2)nc2c1CCN(Cc1cn[nH]c1-c1ccc(Cl)cc1)C2`, -0.0464% (inactive). The same measure for `COc1ccc(CNC(=O)c2ccccc2N2C(=O)N3CCc4c([nH]c5ccccc45)[C@@]3(C)C2=O)cc1`: 56.3% (active); for `COc1ccc2[nH]cc(CCNC(=O)Cc3csc(-c4cc(OC)c(OC)c(OC)c4)n3)c2c1`: 8.14% (inactive); for `Cc1nccc(C2CN(C(=O)CCc3c[nH]c4ccccc34)CCO2)n1` (centres undefined): -0.542% (inactive). On to `CCc1nnc(NC(=O)C2CCN(C(=O)c3ccc(F)cc3)CC2)s1`, for which the inhibition is 5.9% (inactive).

As to `C[C@H](NC(=O)Cc1ccc(Cl)cc1)C(=O)N1CCC2(CC1)NCCc1[nH]cnc12`, the inhibition is 9.11% (inactive). The result for `COc1cccc(C(=O)NCc2ccc(-c3nc4cnccc4o3)cc2)c1` reads 25.2% (inactive); that for `COc1cccc(C2C(C(=O)Nc3ccccc3C)=C(C)Nc3ncnn32)c1OCc1ccccc1` (centres undefined), -19.2% (inactive). The result for `Cc1cccc(-c2nnc(-c3cccc(S(=O)(=O)N4CCCC4)c3)o2)c1` reads 6.44% (inactive); that for `CNc1cnc(CC2CCCN(C(=O)c3scnc3C)CC2)cn1` (centres undefined), -9.92% (inactive). The result for `N#Cc1ccccc1Cn1c(=O)n(CCCC(=O)NCc2ccc(F)cc2)c(=O)c2ccccc21` reads 30.8% (active). In the case of `CC(CCc1ccccc1)NC(=O)COC(=O)c1ccc2[nH]c3c(c2c1)CCCC3` (centres undefined), the inhibition is 15.2% (inactive).

Regarding `CCC(C(=O)Nc1cc(=O)[nH]c2nc(CCc3ccccc3)nn12)c1ccccc1` (centres undefined), the inhibition was 2.97% (inactive). Consider `C#CCOc1ccc(CN2CCc3nc(-c4cccnc4)[nH]c(=O)c3C2)cc1OC`, for which the inhibition is -0.00604% (inactive). Consider `O=C(NCc1ccccc1)c1c(O)c2cnn(Cc3ccccc3)c2[nH]c1=O`, for which the inhibition was 33.7% (active). As to `O=C(Nc1cccnc1Cl)c1noc2c1COc1ccccc1-2`, the inhibition was 15% (inactive).

Turning to `O=C1Nc2ccccc2C1c1c(-c2ccccc2Cl)[nH]c2[nH]c(=O)[nH]c(=O)c12` (centres undefined), the inhibition is 8.48% (inactive). The result for `COc1ccc(NS(=O)(=O)c2cc(NC(=O)CC(=O)c3ccc([N+](=O)[O-])cc3)ccc2C)cc1` reads 39.9% (active); that for `CC(=O)Nc1ccc(-n2cnc(C(=O)N3CCN(c4ccc(C)cc4)CC3)c2)nc1`, 13.8% (inactive).
